Assay results from PubChem BioAssay (NCI).
This is part of a sample that, as a whole, favours compounds with a hit. Of some 83,000 tested, about 20% had one in any assay.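 Assay: single dose, 48 h. Readout: percent growth (0 = no net growth; negative = cell death). Active: <10.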 Values without a mark were called inactive. The source made the active and inactive calls.

Tested on: SF-295 CNS
Experiment: NCI-60 one-dose screen, 48 h (100 = growth as untreated, 0 = no growth, -100 = all killed)
Settings: 10 µM unless noted

SMILES	growth
O=C(CSc1nccc(=O)[nH]1)Nc1ccc(-c2nc3ccccc3[nH]2)cc1	115%
N[C@@H](Cc1cn(-c2ccnc3ccccc23)nn1)C(=O)O	104%
CCOC(=O)c1c(Nc2ccccc2)nn2c(N)c(C#N)c(-c3ccc(F)cc3)nc12	86.5%
O=C(N/N=C/c1ccc([N+](=O)[O-])o1)c1[nH]c2ccc(Br)cc2c1-c1ccccc1	21.3%
CN(C)CCCNc1c2ccc(Cl)cc2nc2c1oc1ccc(Cl)cc12	-66.9% (active)
Cc1c(NC(=O)CSc2nc3sc4c(c3c(=O)n2-c2ccc(Cl)cc2)CCCC4)c(=O)n(-c2ccccc2)n1C	95.5%
CC(C)(C)Nc1nc2c(OCCc3ccccc3)cccn2c1-c1ccc(Cl)cc1	3.7% (active)
CN(C)CCCNc1c2ccc(Cl)cc2nc2c1oc1ccccc12	-25.1% (active)
COc1ccccc1C(=O)CSc1nc(Nc2ccc(S(N)(=O)=O)cc2)c2ccccc2n1	97.6%
COc1ccccc1/C=C/C=N/NC1=NC2C(S1)N(C)C(=O)N2C (stereo not drawn)	16.2%
COc1cccc(N2CCN(c3ncnc4c3[nH]c3ccc(F)cc34)C[C@@H]2C)c1	-14.9% (active)
O=C(CSc1nnc(-c2ccc3nc(-c4ccc(Cl)cc4)[nH]c3c2)o1)Nc1ccc(C(=O)/C=C/c2ccc(Cl)cc2)cc1	93%
Cc1nc2cnc(N)c(C#Cc3cncc(C(=O)Nc4ccc(Cl)c(C(F)(F)F)c4)c3)c2nc1C	88.5%
Cc1ccc(C(=O)Nc2cccc(C(F)(F)F)c2)cc1Nc1nc(-c2cnccn2)nc2c1cnn2C	79%
CC(=O)Oc1ccccc1C(=O)Nc1cc(C(C)C)ccc1C	11.3%
COc1ccc(/C=N/NC(=O)c2[nH]c3ccc(Br)cc3c2-c2ccccc2)s1	15.6%
O=C(CN1C(=O)/C(=C/c2ccccc2)SC1=S)N1CCOCC1	103%
COc1ccc(-c2nc3ccc(-c4nnc(SCC(=O)Nc5ccc(C(=O)/C=C/c6ccc(Cl)cc6)cc5)o4)cc3[nH]2)cc1OC	98%
CN1C(=S)N(C)C2C1NN=C1SC(c3ccccc3)=CC(=O)N12 (stereo not drawn)	98%

SMILES	growth
CN(C)c1ccc(/C=C2\Cc3c(F)ccc(Br)c3C2=O)cc1	101%
CN(C)S(=O)(=O)c1oc(-c2ccccc2)nc1C#N	99.3%
CC(C)(C)OC(=O)N1C(=O)c2c(c3c4ccccc4[nH]c3c3ccc4ccccc4c23)C1=O	50.2%
Cc1[nH]nc2ncc(C#Cc3cncc(C(=O)Nc4ccc(CN5CCN(C)CC5)c(C(F)(F)F)c4)c3)cc12	34.2%
C#Cc1nc(C2=C(C)C(=N\O)/C(=N/O)C2)cs1	101%
O=c1[nH]c2ccccc2cc1CSc1ccccc1Nc1nccc(-c2ccc(C(F)(F)F)cc2)n1	72.7%
COC1CCN(Cc2ccc3c(NNC(=O)c4cnccn4)nc4cc(F)ccc4n23)C1 (stereo not drawn)	21.4%
O=C(CN1CCOCC1)NNc1ncnc2ccccc12	95.9%
Cn1c(SCC(=O)Nc2ccc(-c3nc4ccc([N+](=O)[O-])cc4[nH]3)cc2)nc2ccccc2c1=O	77.1%
O=C(CSc1nc2sc3c(c2c(=O)n1-c1ccc(Cl)cc1)CCCC3)N/N=C/c1ccc(F)cc1	106%
O=c1/c(=C\c2ccc(-c3ccccc3)o2)sc2nc(-c3ccccc3)nn12	105%
COC(=O)C1CCCN(S(=O)(=O)/N=C2\NC(=O)NC2=C(Cl)Cl)C1 (stereo not drawn)	104%
Clc1ccc2c(NCCCN3CCOCC3)c3oc4ccc(Cl)cc4c3nc2c1	35%
N#Cc1nc(-c2ccccc2)oc1N1CC[C@@H](CO)C1	97.1%
O=C(c1ccc(O)cc1)C1[C@H](c2ccc(Cl)cc2)[C@@H](c2ccccc2)NC12C(=O)Nc1ccc(Cl)cc12 (stereo partly drawn)	41.1%
COc1cccc(OC)c1-c1nnn(C)c1C(=S)N1CCN(c2ccc([N+](=O)[O-])cc2Cl)CC1	89.9%
CCCC(=O)NC(c1cccc(N(C)C)c1)c1cc(C)c2cccnc2c1O (stereo not drawn)	42.3%
CC(=O)Oc1ccccc1C(=O)Nc1ccc(C(=O)/C=C/c2ccncc2)cc1	49.5%
C#Cc1nc(C2=C(C)C(OC(=O)CCC(=O)O)CC2)cs1 (stereo not drawn)	108%
